# PLAP activator: human PLAP activation; P05187; hit rate 1.2% among 96,000; purified PLAP enzyme, luminescent substrate read-out; active compounds read high; activation fold at 20 µM; AID 696; in the data active = activation fold above about 2
# Target sequence (P05187 whole entry, looked up): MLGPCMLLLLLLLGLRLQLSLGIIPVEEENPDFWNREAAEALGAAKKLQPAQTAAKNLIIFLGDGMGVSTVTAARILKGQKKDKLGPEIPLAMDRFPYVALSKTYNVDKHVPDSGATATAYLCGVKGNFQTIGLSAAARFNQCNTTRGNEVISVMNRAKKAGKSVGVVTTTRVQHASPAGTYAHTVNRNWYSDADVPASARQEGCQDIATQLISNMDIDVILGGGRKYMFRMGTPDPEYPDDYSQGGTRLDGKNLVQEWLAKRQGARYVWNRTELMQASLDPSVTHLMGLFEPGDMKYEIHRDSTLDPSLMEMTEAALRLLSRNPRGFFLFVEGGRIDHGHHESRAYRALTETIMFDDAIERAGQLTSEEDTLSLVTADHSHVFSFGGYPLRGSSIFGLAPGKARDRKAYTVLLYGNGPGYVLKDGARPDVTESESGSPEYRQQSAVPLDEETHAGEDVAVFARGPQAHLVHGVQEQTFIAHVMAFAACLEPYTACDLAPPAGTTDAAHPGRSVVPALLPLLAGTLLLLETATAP
# CYP2C19 act: increases human CYP2C19 enzyme activity; P33261; recombinant CYP2C19, luciferin-H EGE luminescence; active compounds read high; 0 = fully inhibited enzyme, 1 = untreated enzyme; activation factor at 5 µM; 96,000 tested, under 10 active; AID 1025;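 active = activation factor of at least 2 at 5 µM in the primary screen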;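 also: 0 = wells with 2.5 mM tranylcypromine and 1 = vehicle-only wells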
# CYP2C9 act: CYP2C9 (human) activation; recombinant CYP2C9, luciferin-H conversion, luminescence; active compounds read high; factor 1 = untreated enzyme, 0 = blocked; hit rate 1.4% among 96,000; P11712; activation factor at 5 µM;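 active = activation factor of 2 or more for CYP2C9 at a 5 µM dose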;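 also: 0 = sulfaphenazole-blocked wells and 1 = vehicle-only wells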
# CYP2C9 inhib: blocks human cytochrome P450 2C9; CYP2C9 Supersomes, luciferin-H conversion, luminescence; AID 777; hit rate 20% among 96,000; inhibition, % at 5 µM;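 active = blocking of liver enzyme CYP2C9 beyond about 50% at 5 µM, limit read from the data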
# CYP2C19 inh: inhibitors of human CYP2C19 | CYP2C19 Supersomes, luciferin-H EGE luminescence, 30 min | P33261 | AID 778 | inhibition, % at 5 µM | hit rate 21% among 96,000;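 active = CYP2C19 inhibition above a set limit at 5 µM in the primary screen, cut at about 50% in these data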;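 also: plate controls were negative control wells for no effect and 2.5 mM tranylcypromine positive control for full effect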
# The depositor's hits bear a star. Only some compounds are listed: those with a hit (about 31% of all), similar ones and a draw of the others.
SMILES,PLAP activator,CYP2C19 act,CYP2C9 act,CYP2C9 inhib,CYP2C19 inh
COc1cccc(C2CC(c3ccccc3Cl)n3ncnc3N2)c1 (stereo not drawn),1.3,0,0.5,52*,97*
CCSc1nc(N)c2c3c(sc2n1)CCC3,1.1,0,0.7,31,96*
CCCCCN(C(=O)CN(C)Cc1ccc(OC)cc1OC)c1c(N)n(CCCC)c(=O)[nH]c1=O,2.4*,1,1.1,-9,-4
CCCCn1nnnc1SCC(=O)N1CCCC1,1.1,1,1.1,-9,1
CC(C)c1cc(NC(=O)C(C)(C)C)cc(C(C)C)c1O,1.1,1.1,1.3,-25,-8
CCOc1cc(S(=O)(=O)N2CCCCC2)ccc1F,1.1,0.8,1.4,-37,17
Cn1ncc(C#N)c1NC(=O)C1CC(c2ccc(Cl)c(Cl)c2)=NO1 (stereo not drawn),1.1,0.2,0.5,51*,85*
CCCCOc1cccc(C(=O)N(Cc2ccco2)C2CCS(=O)(=O)C2)c1 (stereo not drawn),1.6,0.5,0.2,82*,46
CCOC1=NC(C(=O)O)c2ccccc2/C(=C(/C)Cl)N1 (stereo not drawn),0.9,0.7,0.8,22,30
Nc1nc2c3ccccc3nc(Cc3ccccc3)n2n1,0.9,0.5,0.7,32,55*
CCOc1ccc(C2NC(=O)c3ccccc3O2)cc1 (stereo not drawn),0.9,0.6,0.8,15,40
O=S(Cc1cc(Oc2ccccc2)nc(-c2ccccc2)n1)c1ccccc1 (stereo not drawn),1.3,0.2,0.2,78*,84*
COc1ccc(OC)c(CN2CCN(C(=O)c3cccc4ccccc34)CC2)c1,1.8,0.4,1.4,-37,55*
CC(C)c1ccc(/C=N/NC(=O)CN(c2cccc(Cl)c2Cl)S(C)(=O)=O)cc1,1.1,1.1,1,1,-7
Cc1cc(C)nc(Sc2c(F)c(F)c(C(F)(F)F)c(F)c2F)n1,0.9,1,1,-4,-2
N#Cc1nc(COc2ccc(Br)cc2)oc1N1CCN(Cc2ccccc2)CC1,1.2,0.8,0.4,56*,17
COc1ccc(C(=O)Cn2nnc(-c3ccccc3NC(=O)C3CCCCC3)n2)cc1,1.2,0.8,0.1,85*,19
COc1ccc(-c2cc(C(=O)N/N=C/c3ccc4c(c3)OCO4)c3ccccc3n2)c(OC)c1,1,0.3,0.1,88*,66*
O=C1CC(c2ccc(Cl)cc2)CC(O)=C1C=NCCN1CCNCC1 (stereo not drawn),1.4,1,0.9,7,-4
O=[N+]([O-])c1cc2c(cc1/C=N\NS(=O)(=O)c1ccccc1)OCO2,1,0.5,0.2,82*,46
CCOC(=O)c1cnc2ccc(C)cc2c1Nc1ccc(N2CCOCC2)cc1,1.1,0.2,0.2,81*,78*
c1ccc(-c2nnc3ccc(N4CCC5(CC4)OCCO5)nn23)cc1,1.5,0.9,0.5,48,10
Cc1ccc(-c2nnc(SCc3ccc(C#N)cc3)n2Cc2ccco2)cc1,0.9,0.9,0.7,32,11
COC(=O)c1ccc(CSc2nnc(C)s2)cc1,1.2,0.5,0.8,20,49
O=C(NC12CC3CC(CC(C3)C1)C2)N1CCC(O)(c2ccc3c(c2)OCO3)CC1,1,0.6,1.1,-5,43
SMILES,PLAP activator,CYP2C19 act,CYP2C9 act,CYP2C9 inhib,CYP2C19 inh
CCOC(=O)N1CCN(c2c(N3CCN(c4cccc(C(F)(F)F)c4)CC3)c(=O)c2=O)CC1,1.1,1,1,-2,0
O=c1cc2c(nn1Cc1cccc(Cl)c1)-c1ccccc1CC2,1.2,0.2,0,100*,84*
COc1ccc(N(CC(=O)Nc2cccc(SC)c2)S(C)(=O)=O)cc1Cl,1.1,0.4,0.9,13,59*
Oc1ccccc1C1Nc2cccc3cccc(c23)N1,1.2,0.6,1,0,41
CCN1CCN(c2nc(-c3cccnc3)nc3ccccc23)CC1,1.5,1,1,3,-2
COc1cc(/C=N/NC(=O)c2cc(C34CC5CC(CC(C5)C3)C4)[nH]n2)ccc1O,1.7,0.8,1.6,-56,22
O=[n+]1c2c(n([O-])c3c1CCCC3)CCCCC2,0.9,1,1,0,2
CCOC(=O)c1oc2ccc(S(=O)(=O)n3nc(-c4ccccc4)cc3N)cc2c1C,1.2,0.7,0,98*,31
CCCC(c1nnnn1Cc1ccco1)N1CCN(c2cc(Cl)ccc2C)CC1 (stereo not drawn),1.1,0.6,0.4,60*,42
Cc1ccc(CN2C(=O)CCSc3ccc(Cl)cc32)cc1,1.1,0.6,0.8,17,36
CC1CCCN(CC(=O)Nc2ccc(S(=O)(=O)N3CCCCCC3)cc2)C1 (stereo not drawn),1.4,0.7,0.4,62*,26
Cc1cc(C)c(S(=O)(=O)N2CCN(C)CC2)c(C)c1,0.8,0.9,2.2*,-122,7
CC(C)(C)SCCNC(=O)c1ccc(NS(C)(=O)=O)cc1,1.1,1.1,0.8,20,-13
C=CCOc1c(Cl)cc(C2NC(=O)NC(C)=C2C(=O)OC)cc1Cl (stereo not drawn),0.9,0.4,0.6,37,57*
CN1CCc2nc(SCC(=O)Nc3cccc(F)c3)c(C#N)c(-c3cccs3)c2C1,1,0.1,0,100*,95*
Cc1ccc(-c2noc(C3CCCN(C(=O)c4c(F)cccc4F)C3)n2)cc1 (stereo not drawn),1.8,0.2,0.1,91*,78*
Cc1ccc(-c2c(C#N)c(N)n(-c3ccc(C)cc3)c(=O)c2C#N)cc1,1,0.9,1.1,-9,10
COc1ccc(Cl)cc1N(CC(=O)Nc1ccc2c(c1)OCCO2)S(C)(=O)=O,1.6,0.2,0.3,69*,76*
CCCCn1nnnc1SCC(=O)Nc1ccc2c(c1)OCO2,0.8,0.6,0.3,70*,42
CC1=Nc2ccccc2/C1=C/c1sc(=O)n(CC(=O)N2CCCC2)c1O,1,0.6,0.8,21,39
CCSc1nc(O)c(CC)c(=O)n1C(C)CC (stereo not drawn),0.9,1,1.1,-6,-4
Cc1ccccc1-c1nc(S(=O)(=O)c2ccc(Br)cc2)c(NCc2cccnc2)o1,1.7,0.2,0.3,66*,82*
CS(=O)c1nc(-c2ccc(Br)cc2)cc(-c2ccccc2)c1C#N (stereo not drawn),0.8,0.4,0.2,83*,57*
C=CCNc1nc(Nc2ccc(-c3nc4ccccc4o3)cc2)nc(N2CCOCC2)n1,1.9,0.5,0.6,42,49
COC(=O)CSc1ccc(C#N)c(SCC(=O)OC)c1,1.2,0.9,1,3,12

# Compound activity from PubChem.
